Source: PubChem BioAssay (Tox21)
Unmarked numbers belong to inactive results. Inconclusive results are not listed. Entries that show only a call come without a potency. Activity calls are given as the source filed them. Unless noted, the call rests on the fitted dose curve.

Assays:
[1] = Nuclear factor erythroid 2-related factor 2/antioxidant responsive element (Nrf2/ARE) small molecule agonists: qHTS cell viability counter screen in human keratinocytes (AID 1919968; active means well fitted curve in the direction sought with a large enough effect in the repeat runs; an effect the other way counts as inactive or inconclusive; further: nearly all actives have a fitted effect of over 55% in size)
How it was run: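 KeratinoSens HaCaT cells, 1,500/well, preincubated 5 h, then exposed to compounds in DMSO for 23 h at 37 C/5% CO2. Viability read as CellTiter-Fluor fluorescence after 1 h, in the same wells as the ARE-luciferase read.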

[2] = molecular target: Gonadotropin-releasing hormone receptor (Homo sapiens) (UniProt P30968); assay: Human gonadotropin-releasing hormone receptor (GnRHR) small molecule agonists, calcium flux assay in GnRHR-HEK293 cells (AID 1920063); further: nearly all actives have a fitted effect of over 35% in size
How it was run: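 HEK293 cells stably expressing human GnRHR were dye-loaded for 1 h at 37 C. Compound was added in agonist mode and fluorescence (Ex/Em 480/540) recorded kinetically for 3 min. Fifteen concentrations, triplicates.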

[3] = molecular target: KiSS-1 receptor (Homo sapiens) (UniProt Q969F8); assay: Human kisspeptin (KISS1R) small molecule agonists, calcium flux assay in KISS1R-HEK293 cells (AID 1920064; active means well fitted curve in the direction sought with a large enough effect in the repeat runs; an effect the other way counts as inactive or inconclusive)
How it was run: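 HEK293 cells stably expressing human KISS1R were loaded with calcium dye for 1 h at 37 C, then given compound; fluorescence (Ex/Em 480/540) was read kinetically for 3 min. Fifteen concentrations, triplicate.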

[4] = G protein-coupled receptor (GPCR) small molecule agonists, calcium flux assay: HEK293 wild type cell line counter screen (AID 1920065)
How it was run: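 Wild-type HEK293 cells plated 18 h, loaded with calcium dye 1 h at 37 C, then compounds added in agonist mode (ATP as positive control). Kinetic fluorescence Ex/Em 480/540 recorded 3 min at 1 sec intervals; 15 concentrations, triplicate.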

[5] = p53 small molecule agonists, cell-based qHTS assay with human liver microsomes (AID 1963577);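 further: p53 response element beta-lactamase reporter cells with liver microsomes plus NADPH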
How it was run: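 With metabolic activation: human liver microsomes (0.5 mg/mL final) plus NADPH (0.5 mg/mL final) added alongside compounds to p53RE-bla cells; 16 h 37 C exposure; beta-lactamase read by LiveBLAzer fluorescence.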

[6] = p53 small molecule agonists, cell-based qHTS assay with rat liver microsomes (AID 1963578)
How it was run: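 Metabolic activation by rat liver microsomes and NADPH, each 0.5 mg/mL final, added right after compounds to p53RE-bla reporter cells (4,000/well, plated 5 h earlier). 16 h at 37 C, then LiveBLAzer substrate for 2 h at room temperature in the dark; fluorescence read-out.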

[7] = p53 small molecule agonists, cell-based qHTS assay with human liver microsomes: qHTS cell viability counter screen (AID 1963579); further: nearly all actives have a fitted effect of over 45% in size
How it was run: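 Metabolic activation used human liver microsomes and NADPH, both 0.5 mg/mL final, over 16 hours at 37 C on p53RE-bla cells (4,000/well). Cytotoxicity measured by CellTiter-Glo luminescence, 30 min at room temperature.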

[8] = p53 small molecule agonists, cell-based qHTS assay with rat liver microsomes: qHTS cell viability counter screen (AID 1963580); further: nearly all actives have a fitted effect of over 45% in size
How it was run: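 p53RE-bla HCT-116 cells were exposed 16 h at 37 C to compounds with rat liver microsomes (0.5 mg/mL) and NADPH (0.5 mg/mL). Viability was measured in the same wells as ATP content by CellTiter-Glo luminescence.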

[9] = p53 small molecule agonists, cell-based qHTS assay: qHTS cell viability counter screen (AID 1963581); further: nearly all actives have a fitted effect of over 45% in size
How it was run: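 p53RE-bla HCT-116 cells, compounds added 5 h after plating and incubated 16 h at 37 C. Cytotoxicity measured in the same wells as intracellular ATP by CellTiter-Glo luminescence after 30 min at room temperature.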

[10] = p53 small molecule agonists, cell-based qHTS assay (AID 1963582; active means well fitted activation curve with a large enough effect in the signal ratio in the repeat runs, not every such curve was filed as active; the % refers to the signal ratio)
How it was run: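 p53RE-bla reporter cells, compounds added in DMSO after 5 h plating, incubated 16 h at 37 C. Beta-lactamase read via 2 h room-temperature LiveBLAzer B/G FRET substrate, fluorescence intensity.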

[11] = molecular target: 5-hydroxytryptamine receptor 2A (Homo sapiens) (UniProt P28223); assay: 5-hydroxytryptamine receptor 2A (HTR2A) small molecule antagonists, cell-based qHTS assay (AID 1963586); further: nearly all actives have a fitted effect of over 45% in size; further: potency means the concentration at half of the fitted maximal effect
How it was run: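 Antagonist-mode intracellular calcium assay: DOI (4 nM) added after 5 min compound pre-incubation at room temperature to dye-loaded HTR2A-CHO cells. Fluorescence followed for 3 min, sampled every second.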

[12] = molecular target: 5-hydroxytryptamine receptor 2A (Homo sapiens) (UniProt P28223); assay: 5-hydroxytryptamine receptor 2A (HTR2A) small molecule agonists, cell-based qHTS assay (AID 1963587); further: nearly all actives have a fitted effect of over 30% in size; further: potency means the concentration at half of the fitted maximal effect
How it was run: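 CHO cells stably expressing human HTR2A, plated 18 h, loaded with calcium dye 1 h at 37 C. Agonist mode: compounds added and intracellular calcium fluorescence recorded kinetically for 2 min at 1 sec intervals.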

[13] = molecular target: Muscarinic acetylcholine receptor M1 (Homo sapiens) (UniProt P11229); assay: Cholinergic receptor muscarinic 1 (CHRM1) small molecule antagonists, cell-based qHTS assay (AID 1963588); further: nearly all actives have a fitted effect of over 40% in size
How it was run: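 CHRM1-CHO calcium-flux assay, antagonist mode. Cells were seeded 18 h, dye-loaded 1 h at 37 C and given compound for 5 min at RT, then acetylcholine was added at 50nM. FDSS fluorescence was read 3 min; 15 concentrations, three runs.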

[14] = cAMP Responsive Elements (CRE) small molecule agonists, cell-based qHTS assay (AID 1963590)
How it was run: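 CRE-bla HEK 293T cells, 2,000/well in DMEM with 10% dialyzed FBS and 25 mM HEPES, pre-incubated 18 h at 37 C, then exposed to compound 3 h at 37 C. Beta-lactamase reporter read with LiveBLAzer B/G FRET substrate after 2 h at room temperature.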

[15] = cAMP Responsive Elements (CRE) small molecule antagonists, cell-based qHTS assay (AID 1963591; active means well fitted inhibition curve with a large enough effect in the signal ratio in the repeat runs, not every such curve was filed as active; the % refers to the signal ratio; further: potency means the concentration at half of the fitted maximal effect)
How it was run: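 CRE-bla HEK293T cells plated 18 h, then given compound plus NKH477 at 0.25 uM final for 3 h at 37C. Beta-lactamase reporter read with LiveBLAzer B/G FRET substrate after 2 h at room temperature.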

[16] = molecular target: D(2) dopamine receptor (Homo sapiens) (UniProt P14416); assay: Dopamine D2 receptor (DRD2) small molecule agonists, cell-based qHTS assay (AID 1963594); further: nearly all actives have a fitted effect of over 35% in size; further: potency means the concentration at half of the fitted maximal effect
How it was run: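 HEK293 cells stably expressing human DRD2, pre-treated with PDE inhibitor Ro20-1724 (0.1 mM final) and compound 10 min at room temperature, then stimulated with NKH477 (200nM […]) for 30 min. cAMP read by HTRF (665/620 nm).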

[17] = molecular target: Beta-2 adrenergic receptor (Homo sapiens) (UniProt P07550); assay: Adrenergic beta2 receptor (ADRB2) small molecule antagonists, cell-based qHTS assay (AID 1963592); further: series mostly up to about 92 µM; nearly all actives have a fitted effect of over 50% in size
How it was run: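 Cells (CHO, stable ADRB2 overexpression) incubated 18-20hr at 37C; compounds added from DMSO; agonist mix (1nM isoproterenol, 100uM IBMX, 25uM Ro-20-1724) added; 0.5hr RT; d2-cAMP and anti-cAMP-cryptate added; 1hr RT; 665/615 nm read.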

[18] = molecular target: Muscarinic acetylcholine receptor M1 (Homo sapiens) (UniProt P11229); assay: Cholinergic receptor muscarinic 1 (CHRM1) small molecule agonists, cell-based qHTS assay (AID 1963589); further: nearly all actives have a fitted effect of over 35% in size
How it was run: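 CHO cells stably expressing human CHRM1 were loaded with calcium dye for 1 h at 37 C, then compound was added in agonist mode. Intracellular calcium fluorescence was followed kinetically at 1 s intervals. Fifteen concentrations were tested in three independent runs.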

[19] = molecular target: D(2) dopamine receptor (Homo sapiens) (UniProt P14416); assay: Dopamine D2 receptor (DRD2) small molecule antagonists, cell-based qHTS assay (AID 1963595; active means well fitted inhibition curve with a large enough effect in the signal ratio in the repeat runs, with a control signal flat; the % refers to the signal ratio)
How it was run: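 In this cell-based antagonist screen, compounds act for 10 min at room temperature before a 30 min challenge with 12 nM quinpirole and 200 nM NKH477. cAMP is quantified by HTRF competition in DRD2-HEK293 cells containing 0.1 mM Ro20-1724.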

Gonadotropin-releasing hormone receptor (Homo sapiens), sequence (P30968 whole entry, looked up): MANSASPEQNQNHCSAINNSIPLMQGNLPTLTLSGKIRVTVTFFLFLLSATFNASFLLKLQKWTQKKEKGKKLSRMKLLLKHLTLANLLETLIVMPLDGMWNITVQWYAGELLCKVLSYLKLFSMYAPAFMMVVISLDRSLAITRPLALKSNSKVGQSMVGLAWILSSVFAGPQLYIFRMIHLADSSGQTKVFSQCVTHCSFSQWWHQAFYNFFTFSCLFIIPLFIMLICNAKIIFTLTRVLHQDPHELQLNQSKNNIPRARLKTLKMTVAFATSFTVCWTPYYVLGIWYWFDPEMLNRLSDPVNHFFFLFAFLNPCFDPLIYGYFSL
D(2) dopamine receptor (Homo sapiens), sequence (P14416 whole entry, looked up): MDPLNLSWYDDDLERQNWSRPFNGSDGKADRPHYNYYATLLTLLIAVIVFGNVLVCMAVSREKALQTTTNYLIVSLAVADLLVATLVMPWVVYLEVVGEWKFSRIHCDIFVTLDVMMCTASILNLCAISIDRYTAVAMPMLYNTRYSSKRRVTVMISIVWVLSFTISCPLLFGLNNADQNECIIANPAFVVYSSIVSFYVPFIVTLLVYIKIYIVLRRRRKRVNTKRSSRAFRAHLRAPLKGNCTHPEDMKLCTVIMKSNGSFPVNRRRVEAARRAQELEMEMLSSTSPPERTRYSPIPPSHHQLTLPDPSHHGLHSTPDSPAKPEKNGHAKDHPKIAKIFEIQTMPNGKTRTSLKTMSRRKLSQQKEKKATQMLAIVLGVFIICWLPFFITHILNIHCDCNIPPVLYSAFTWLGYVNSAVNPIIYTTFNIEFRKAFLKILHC
5-hydroxytryptamine receptor 2A (Homo sapiens), sequence (P28223 whole entry, looked up): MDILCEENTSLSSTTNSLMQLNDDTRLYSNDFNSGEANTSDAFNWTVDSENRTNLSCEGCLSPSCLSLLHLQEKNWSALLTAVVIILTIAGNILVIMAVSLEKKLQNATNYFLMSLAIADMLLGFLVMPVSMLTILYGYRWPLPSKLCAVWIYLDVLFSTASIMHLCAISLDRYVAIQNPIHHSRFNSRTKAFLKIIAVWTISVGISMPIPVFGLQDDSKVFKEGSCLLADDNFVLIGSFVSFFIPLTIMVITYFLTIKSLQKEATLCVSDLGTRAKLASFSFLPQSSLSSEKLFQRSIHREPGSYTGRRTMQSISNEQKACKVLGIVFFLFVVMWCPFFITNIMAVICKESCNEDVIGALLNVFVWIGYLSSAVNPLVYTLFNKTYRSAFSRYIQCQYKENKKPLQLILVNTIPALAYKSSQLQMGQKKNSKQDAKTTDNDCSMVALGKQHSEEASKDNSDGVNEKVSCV
KiSS-1 receptor (Homo sapiens), sequence (Q969F8 whole entry, looked up): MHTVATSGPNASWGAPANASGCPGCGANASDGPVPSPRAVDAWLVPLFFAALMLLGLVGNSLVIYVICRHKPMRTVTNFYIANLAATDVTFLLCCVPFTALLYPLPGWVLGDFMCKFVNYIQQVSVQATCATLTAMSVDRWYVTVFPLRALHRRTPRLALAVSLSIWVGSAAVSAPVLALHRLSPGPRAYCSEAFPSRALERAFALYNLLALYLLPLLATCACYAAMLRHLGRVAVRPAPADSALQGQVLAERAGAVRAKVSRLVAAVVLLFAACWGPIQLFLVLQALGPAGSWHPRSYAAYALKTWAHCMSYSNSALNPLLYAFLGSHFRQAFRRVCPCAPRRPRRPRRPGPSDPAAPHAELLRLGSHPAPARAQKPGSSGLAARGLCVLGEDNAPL
Muscarinic acetylcholine receptor M1 (Homo sapiens), sequence (P11229 whole entry, looked up): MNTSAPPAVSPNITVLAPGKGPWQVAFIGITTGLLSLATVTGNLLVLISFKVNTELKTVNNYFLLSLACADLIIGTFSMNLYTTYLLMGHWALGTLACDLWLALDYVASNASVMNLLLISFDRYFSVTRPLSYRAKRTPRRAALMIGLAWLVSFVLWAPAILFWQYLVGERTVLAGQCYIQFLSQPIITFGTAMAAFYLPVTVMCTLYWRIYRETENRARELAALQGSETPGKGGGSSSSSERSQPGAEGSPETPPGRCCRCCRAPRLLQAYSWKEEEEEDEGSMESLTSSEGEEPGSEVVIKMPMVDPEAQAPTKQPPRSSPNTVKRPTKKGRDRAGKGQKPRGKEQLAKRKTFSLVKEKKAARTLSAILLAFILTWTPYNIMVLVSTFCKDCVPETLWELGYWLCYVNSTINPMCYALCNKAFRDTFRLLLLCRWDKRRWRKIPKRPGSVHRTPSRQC
Beta-2 adrenergic receptor (Homo sapiens), sequence (P07550 whole entry, looked up): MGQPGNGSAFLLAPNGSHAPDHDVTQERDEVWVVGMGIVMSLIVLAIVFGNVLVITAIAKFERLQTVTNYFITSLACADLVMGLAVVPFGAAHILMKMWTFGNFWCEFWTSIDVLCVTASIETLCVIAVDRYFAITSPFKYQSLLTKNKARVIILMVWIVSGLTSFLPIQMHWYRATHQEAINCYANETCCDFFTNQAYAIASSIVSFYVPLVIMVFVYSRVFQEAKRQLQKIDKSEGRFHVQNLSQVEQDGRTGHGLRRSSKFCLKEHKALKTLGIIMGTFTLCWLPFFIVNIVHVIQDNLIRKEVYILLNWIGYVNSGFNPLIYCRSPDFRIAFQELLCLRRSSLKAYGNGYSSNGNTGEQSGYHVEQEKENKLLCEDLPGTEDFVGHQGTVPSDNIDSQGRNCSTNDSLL

## CCCN(CCC)CCc1c[nH]c2ccccc12
[1]
  Potency: inactive
[2]
  Potency: inactive
[3]
  Potency: inactive
[4]
  Potency: inactive
[5]
  Potency: inactive
[6]
  Potency: inactive
[7]
  Potency: inactive
[8]
  Potency: inactive
[9]
  Potency: inactive
[10]
  Potency: inactive
[11]
  Potency: 0.0131 µM (active)
[12]
  Potency: 0.0043 µM (active)
[13]
  Potency: inactive
[14]
  Potency: inactive
[15]
  Potency: inactive
[16]
  Potency: 21.4 µM (active)

## N#CN=C1SCCN1Cc1ccc(Cl)nc1
[1]
  Potency: inactive
[2]
  Potency: inactive
[3]
  Potency: inactive
[4]
  Potency: inactive
[5]
  Potency: inactive
[6]
  Potency: inactive
[7]
  Potency: inactive
[8]
  Potency: inactive
[10]
  Potency: inactive
[11]
  Potency: inactive
[12]
  Potency: inactive
[13]
  Potency: inactive
[15]
  Potency: inactive
[17]
  Potency: inactive
[16]
  Potency: inactive

## CCS(=O)(=O)c1cccnc1S(=O)(=O)NC(=O)Nc1nc(OC)cc(OC)n1
[1]
  Potency: inactive
[2]
  Potency: inactive
[3]
  Potency: inactive
[4]
  Potency: inactive
[5]
  Potency: inactive
[6]
  Potency: inactive
[7]
  Potency: inactive
[8]
  Potency: inactive
[10]
  Potency: inactive
[11]
  Potency: inactive
[12]
  Potency: inactive
[13]
  Potency: inactive
[18]
  Potency: inactive
[14]
  Potency: inactive
[15]
  Potency: inactive
[17]
  Potency: inactive
[16]
  Potency: inactive
[19]
  Potency: inactive

## CN1CCC(O)(c2ccc(F)cc2)C(C(=O)c2ccc(F)cc2)C1 (centres undefined)
[1]
  Potency: inactive
[2]
  Potency: inactive
[3]
  Potency: inactive
[4]
  Potency: inactive
[5]
  Potency: inactive
[6]
  Potency: inactive
[7]
  Potency: inactive
[8]
  Potency: inactive
[9]
  Potency: inactive
[10]
  Potency: inactive
[11]
  Potency: inactive
[12]
  Potency: inactive
[15]
  Potency: inactive
[16]
  Potency: inactive
[19]
  Potency: inactive

## O=C(NC(=O)c1c(F)cccc1F)Nc1cc(Cl)c(OC(F)(F)C(F)F)c(Cl)c1
[1]
  Potency: inactive
[2]
  Potency: inactive
[3]
  Potency: inactive
[4]
  Potency: inactive
[5]
  Potency: inactive
[6]
  Potency: inactive
[7]
  Potency: inactive
[8]
  Potency: inactive
[9]
  Potency: inactive
[10]
  Potency: inactive
[12]
  Potency: inactive
[18]
  Potency: inactive
[14]
  Potency: inactive
[15]
  Potency: inactive
[17]
  Potency: inactive
[16]
  Potency: inactive
[19]
  Potency: inactive

## COC1=CC(=O)O[C@@H](/C=C/c2ccccc2)C1
[1]
  Potency: inactive
[2]
  Potency: inactive
[3]
  Potency: inactive
[4]
  Potency: inactive
[5]
  Potency: inactive
[6]
  Potency: inactive
[7]
  Potency: inactive
[8]
  Potency: inactive
[9]
  Potency: inactive
[10]
  Potency: inactive
[11]
  Potency: inactive
[12]
  Potency: inactive
[13]
  Potency: inactive
[18]
  Potency: inactive
[17]
  Potency: inactive
[16]
  Potency: inactive
[19]
  Potency: inactive

## ClC(Cl)(Cl)Cl
[1]
  Potency: inactive
[2]
  Potency: inactive
[3]
  Potency: inactive
[4]
  Potency: inactive
[5]
  Potency: inactive
[6]
  Potency: inactive
[7]
  Potency: inactive
[8]
  Potency: inactive
[9]
  Potency: inactive
[10]
  Potency: inactive
[14]
  Potency: inactive
[15]
  Potency: inactive
[17]
  Potency: inactive
[19]
  Potency: inactive

## O=C(Nc1ccccc1)Nc1cnns1
[1]
  Potency: inactive
[2]
  Potency: inactive
[3]
  Potency: inactive
[4]
  Potency: inactive
[5]
  Potency: inactive
[6]
  Potency: inactive
[7]
  Potency: inactive
[9]
  Potency: inactive
[10]
  Potency: inactive
[11]
  Potency: inactive
[12]
  Potency: inactive
[13]
  Potency: inactive
[18]
  Potency: inactive
[15]
  Potency: inactive
[17]
  Potency: inactive
[16]
  Potency: inactive
[19]
  Potency: inactive

## Cn1[nH]nnc1=S
[1]
  Potency: inactive
[2]
  Potency: inactive
[3]
  Potency: inactive
[4]
  Potency: inactive
[5]
  Potency: inactive
[6]
  Potency: inactive
[7]
  Potency: inactive
[8]
  Potency: inactive
[9]
  Potency: inactive
[13]
  Potency: inactive
[18]
  Potency: inactive
[14]
  Potency: inactive
[15]
  Potency: inactive
[16]
  Potency: inactive
[19]
  Potency: inactive

## CCOCCOC(C)=O
[1]
  Potency: inactive
[2]
  Potency: inactive
[3]
  Potency: inactive
[4]
  Potency: inactive
[6]
  Potency: inactive
[10]
  Potency: inactive
[12]
  Potency: inactive
[18]
  Potency: inactive
[14]
  Potency: inactive
[15]
  Potency: 12.8 µM (active)
[16]
  Potency: inactive

## CC(C)N(C(=O)SC/C(Cl)=C/Cl)C(C)C
[1]
  Potency: inactive
[2]
  Potency: inactive
[3]
  Potency: inactive
[4]
  Potency: inactive
[5]
  Potency: inactive
[6]
  Potency: inactive
[7]
  Potency: inactive
[9]
  Potency: inactive
[10]
  Potency: inactive
[11]
  Potency: inactive
[12]
  Potency: inactive
[18]
  Potency: inactive
[14]
  Potency: inactive
[15]
  Potency: inactive
[17]
  Potency: inactive
[16]
  Potency: inactive

## C[C@H]1[C@@H]2Cc3ccc(O)cc3[C@@]1(C)CCN2C
[1]
  Potency: inactive
[2]
  Potency: inactive
[3]
  Potency: inactive
[4]
  Potency: inactive
[5]
  Potency: inactive
[6]
  Potency: inactive
[9]
  Potency: inactive
[10]
  Potency: inactive
[11]
  Potency: inactive
[12]
  Potency: inactive
[13]
  Potency: inactive
[18]
  Potency: inactive
[14]
  Potency: inactive
[15]
  Potency: inactive
[17]
  Potency: inactive
[16]
  Potency: inactive
[19]
  Potency: inactive

## COC(=O)COc1ccc(Cl)cc1Cl
[1]
  Potency: inactive
[2]
  Potency: inactive
[3]
  Potency: inactive
[4]
  Potency: inactive
[5]
  Potency: inactive
[6]
  Potency: inactive
[8]
  Potency: inactive
[9]
  Potency: inactive
[10]
  Potency: inactive
[11]
  Potency: inactive
[12]
  Potency: inactive
[13]
  Potency: inactive
[18]
  Potency: inactive
[17]
  Potency: inactive
[16]
  Potency: inactive
[19]
  Potency: inactive
